Measurements: PubChem BioAssay (NCI)
This is part of a sample that, as a whole, favours compounds with a hit. Of some 79,000 tested, about 15% had one in any assay. The source made the active and inactive calls. Cut-off read from the data, not from the text of the source: active = growth inhibition above about 70%; inactive = the rest.

Assays:
[1] = NCI Yeast Anticancer Drug Screen. Data for the rad52 strain (AID 147);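 note: 0% = growth of vehicle-treated control cultures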; details: S. cerevisiae rad52 mutant growth inhibition, active compounds read high
Outline: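 Inhibition of yeast growth, referenced to vehicle controls, was the measured output for a strain with defective DNA damage repair.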

[2] = NCI Yeast Anticancer Drug Screen. Data for the wt1 strain (AID 149);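 note: 0% = growth of vehicle-treated wt1 cultures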; details: S. cerevisiae wt1 strain (SPY 50644) growth inhibition, active compounds read high
Outline: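 Compounds are added to wt1 yeast cultures. Growth is then measured. Inhibition is expressed relative to vehicle-treated controls.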

[3] = NCI Yeast Anticancer Drug Screen. Data for the rad50EPP+ strain (AID 151);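 note: 0% = growth of vehicle-treated control cultures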; details: S. cerevisiae rad50 mutant strain, active compounds read high
Outline: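 Genetically defined yeast (rad50EPP+, DNA damage repair alteration) is grown with compound, and inhibition of growth is expressed relative to vehicle-treated controls.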

[4] = NCI Yeast Anticancer Drug Screen. Data for the rad50 strain (AID 155);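 note: 0% = growth of vehicle-only cultures of the same strain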; details: S. cerevisiae rad50 strain growth inhibition, active compounds read high
Outline: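 Inhibition values express reduced yeast growth in compound-treated cultures relative to vehicle-treated controls.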

[5] = NCI Yeast Anticancer Drug Screen. Data for the mec2-1 strain (AID 157); details: S. cerevisiae mec2-1 strain, active compounds read high
Outline: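 Each compound was tested on mec2-1 yeast, a strain altered in DNA damage repair or cell cycle control. Growth inhibition is reported relative to vehicle.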

[6] = NCI Yeast Anticancer Drug Screen. Data for the rad14 strain (AID 159);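 note: 0% = growth of vehicle-treated control cultures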; details: S. cerevisiae rad14 strain growth inhibition, active compounds read high
Outline: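 A mutant yeast strain defective in DNA damage repair is treated with compound; inhibition of its growth is scored against untreated, vehicle-exposed cultures.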

[7] = NCI Yeast Anticancer Drug Screen. Data for the sgs1 mgt1 strain (AID 161);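 note: 0% = growth of cultures given vehicle only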; details: S. cerevisiae sgs1 mgt1 strain, active compounds read high
Outline: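 Genetically altered yeast, compound exposure, growth inhibition relative to vehicle.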

[8] = NCI Yeast Anticancer Drug Screen. Data for the CLN2oe strain (AID 163);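 note: 0% = growth of vehicle-only control cultures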; details: S. cerevisiae CLN2oe strain, active compounds read high
Outline: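 First, the altered yeast strain was treated with each compound; second, its growth was measured; finally, inhibition was derived by comparison with vehicle controls.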

[9] = NCI Yeast Anticancer Drug Screen. Data for the cln2 rad14 strain (AID 165);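 note: 0% = growth equal to vehicle treated cultures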; details: S. cerevisiae cln2 rad14 strain, active compounds read high
Outline: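 Test compounds were added to cln2 rad14 yeast cultures; inhibition of growth was then determined by comparison with vehicle treatment.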

[10] = NCI Yeast Anticancer Drug Screen. Data for the wt2 strain (AID 169);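 note: 0% = growth of vehicle-treated yeast cultures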; details: S. cerevisiae wt2 strain growth inhibition, active compounds read high
Outline: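 The panel's yeast strains carry defined changes in DNA repair or cell cycle genes. Each strain is grown with compound, and growth loss is scored relative to vehicle.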

[11] = NCI Yeast Anticancer Drug Screen. Data for the mlh1 strain (AID 171);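 note: 0% = growth of vehicle-treated control cultures of the same strain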; details: S. cerevisiae mlh1 strain growth inhibition, active compounds read high
Outline: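 Inhibition values reflect reduced yeast growth in the presence of compound, referenced to vehicle controls, using a strain chosen for its alteration in DNA repair or cell cycle control.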

[12] = NCI Yeast Anticancer Drug Screen. Data for the sgs1 strain (AID 173);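 note: 0% = growth of vehicle-only control cultures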; details: S. cerevisiae sgs1 mutant, active compounds read high
Outline: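 Vehicle-treated cultures served as reference for growth inhibition of a yeast strain altered in DNA damage repair or cell cycle control after compound exposure.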

[13] = NCI Yeast Anticancer Drug Screen. Data for the rad18 strain (AID 177); details: S. cerevisiae rad18 mutant growth inhibition, active compounds read high
Outline: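 Steps: expose repair-mutant yeast to compound; measure growth; express as inhibition relative to vehicle control.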

[14] = NCI Yeast Anticancer Drug Screen. Data for the bub3 strain (AID 167); details: S. cerevisiae bub3 mutant strain, active compounds read high
Outline: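 Steps: expose the mutant yeast strain to compound; grow alongside vehicle-treated cultures; measure growth; express inhibition against the vehicle cultures.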

[15] = at 5.0 µM (retest, dose inferred, filed as 0.5)
[16] = at 50.0 µM (retest, dose inferred, filed as 5.0)

Measured: growth inhibition

O=[N+]([O-])/C(C(Cl)=C(Cl)Cl)=C1/OCCS1
active: [1]; at 3.7 µM 72% | [1]; at 11.0 µM 97% | [1]; at 33.0 µM 99% | [1]; at 100.0 µM 99% | [2]; at 11.0 µM 94% | [2]; at 33.0 µM 99% | [2]; at 100.0 µM 99% | [3]; at 33.0 µM 77% | [4]; at 11.0 µM 95% | [4]; at 33.0 µM 99% | [4]; [16] 100% | [4]; at 50.0 µM 90.5% | [4]; at 100.0 µM 99% | [5]; at 11.0 µM 97% | [5]; at 33.0 µM 98% | [5]; [16] 100% | [5]; at 50.0 µM 93.6% | [5]; at 100.0 µM 98% | [6]; at 11.0 µM 96% | [6]; at 33.0 µM 99% | [6]; at 100.0 µM 98% | [7]; [16] 100% | [7]; at 50.0 µM 90.6% | [8]; at 11.0 µM 94% | [8]; at 33.0 µM 98% | [8]; at 100.0 µM 99% | [9]; [16] 99% | [9]; at 50.0 µM 91% | [10]; at 11.0 µM 95% | [10]; at 33.0 µM 99% | [10]; at 100.0 µM 99% | [11]; at 11.0 µM 97% | [11]; at 33.0 µM 99% | [11]; at 100.0 µM 98% | [12]; at 3.7 µM 78% | [12]; at 11.0 µM 97% | [12]; at 33.0 µM 99% | [12]; at 100.0 µM 99% | [13]; at 1.2 µM 86% | [13]; at 3.7 µM 93% | [13]; at 11.0 µM 97% | [13]; at 33.0 µM 99% | [13]; at 100.0 µM 98%
inactive: [1]; at 1.2 µM 30% | [2]; at 1.2 µM 4% | [2]; at 3.7 µM 30% | [3]; at 1.2 µM 20% | [3]; at 3.7 µM 37% | [3]; at 11.0 µM 61% | [3]; at 100.0 µM 64% | [4]; at 1.2 µM 19% | [4]; at 3.7 µM 56% | [4]; [15] 16% | [5]; at 1.2 µM 24% | [5]; at 3.7 µM 55% | [5]; [15] 11% | [6]; at 1.2 µM 14% | [6]; at 3.7 µM 39% | [7]; [15] 40% | [8]; at 1.2 µM 15% | [8]; at 3.7 µM 44% | [9]; [15] -2% | [10]; at 1.2 µM 7% | [10]; at 3.7 µM 32% | [11]; at 1.2 µM 11% | [11]; at 3.7 µM 48% | [12]; at 1.2 µM 42%

C/C(=N\NC(=S)NC1CCCC1)c1ccccn1
inactive: [1]; at 1.2 µM -5% | [2]; at 1.2 µM 3% | [3]; at 1.2 µM -6% | [3]; at 3.7 µM 14% | [4]; at 1.2 µM -5% | [4]; [15] 23% | [5]; at 1.2 µM 2% | [5]; [15] 33% | [6]; at 1.2 µM -9% | [7]; [15] 13% | [8]; at 1.2 µM -6% | [9]; [15] 41% | [14]; at 1.2 µM -5% | [14]; at 3.7 µM 64% | [14]; [15] 9% | [10]; at 1.2 µM -3%
active: [1]; at 3.7 µM 78% | [1]; at 11.0 µM 99% | [1]; at 33.0 µM 99% | [1]; at 100.0 µM 99% | [2]; at 3.7 µM 75% | [2]; at 11.0 µM 99% | [2]; at 33.0 µM 99% | [2]; at 100.0 µM 99% | [3]; at 11.0 µM 90% | [3]; at 33.0 µM 98% | [3]; at 100.0 µM 97% | [4]; at 3.7 µM 77% | [4]; at 11.0 µM 98% | [4]; at 33.0 µM 99% | [4]; [16] 99% | [4]; at 50.0 µM 79.2% | [4]; at 100.0 µM 98% | [5]; at 3.7 µM 77% | [5]; at 11.0 µM 99% | [5]; at 33.0 µM 99% | [5]; [16] 97% | [5]; at 50.0 µM 86% | [5]; at 100.0 µM 99% | [6]; at 3.7 µM 87% | [6]; at 11.0 µM 99% | [6]; at 33.0 µM 99% | [6]; at 100.0 µM 99% | [7]; [16] 99% | [7]; at 50.0 µM 92% | [8]; at 3.7 µM 84% | [8]; at 11.0 µM 99% | [8]; at 33.0 µM 99% | [8]; at 100.0 µM 99% | [9]; [16] 100% | [9]; at 50.0 µM 90.3% | [14]; at 11.0 µM 99% | [14]; at 33.0 µM 99% | [14]; [16] 98% | [14]; at 50.0 µM 91% | [14]; at 100.0 µM 99% | [10]; at 3.7 µM 71% | [10]; at 11.0 µM 99% | [10]; at 33.0 µM 99% | [10]; at 100.0 µM 99%
